Assay results: the supplement of paper PMC7866885, “A novel bicyclic 2,4-diaminopyrimidine inhibitor of Streptococcus suis dihydrofolate reductase” (PeerJ, 2021)
± gives the standard deviation.

System: Streptococcus suis HE06
Assay: percent growth relative to DMSO control; higher = less growth inhibition
Conditions: 10 µM; incubation time 18 h
Procedure: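 CLSI broth microdilution: 5x10^4 CFU of Streptococcus suis (strain P1/7 or HE06) incubated with 10 µM Pathogen Box compound in cation-adjusted Mueller Hinton broth, 37 °C, 5% CO2, 18 h. Growth read as OD600 and expressed as percent of the DMSO-treated control (100%); mean ± SD of three independent experiments.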

Row | Compound | percent growth [%]
1 | O=C(NC1CC1)c1ccc(N2CCOc3ccc(Cl)cc32)s1 | 73.8 ± 20
2 | Cc1ccccc1CN1CCC(O)(c2ccc(Cl)c(C(F)(F)F)c2)CC1 | 93.7 ± 15
3 | O=C(c1ccc(NCCO)cc1)C1C[C@H]1c1ccc(Cl)cc1 (stereo partly specified) | 147 ± 53
4 | COc1cccc(-n2nnnc2S(=O)(=O)Cc2ccccc2)c1 | 33.8 ± 19
5 | N#Cc1ccc(-c2cnc(N)c(-c3ccc(C(N)=O)cc3)n2)cc1 | 114 ± 46
6 | CCc1nc2ccc(C(=O)NCc3ccc4c(c3)OCO4)cn2c1N(C)Cc1cccs1 | 122 ± 67
7 | CCN(CC)S(=O)(=O)c1ccc(Cl)c(C(=O)Nc2ccc3nc(C)sc3c2)c1 | 83.9 ± 6.7
8 | CS(=O)(=O)Cc1nc2ccccc2oc1=O | 67.6 ± 7.5
9 | O=C(Nc1ccnc(-c2cccnc2)n1)c1cc(C(F)(F)F)cc(C(F)(F)F)c1 | 78.2 ± 14
10 | COc1ccc(N(CCc2cccc(C)n2)C(C)=O)cc1 | 112 ± 54
11 | COc1ccc(Cl)cc1NC(=O)CN(C)C(=O)c1cnn(-c2ccccc2)n1 | 79.4 ± 7.2
12 | COc1cncc(-c2cncc(N3CCN(c4ccncc4)CC3)n2)c1 | 87.2 ± 26
13 | COc1ccc(-c2cnc3ccc(NCc4ccc(S(N)(=O)=O)cc4)nn23)cn1 | 85.1 ± 6.3
14 | CO[C@H]1/C=C/O[C@@]2(C)Oc3c(C)c(O)c4c(O)c(/c(=C/NN5CCN(C)CC5)c(O)c4c3C2=O)=N\C(=O)/C(C)=C\C=C/[C@H](C)[C@H](O)[C@@H](C)[C@@H](O)[C@@H](C)[C@H](OC(C)=O)[C@@H]1C | 4.41 ± 2.2
15 | CCCn1nnc(NC(=O)COc2ccc(C3CCCCC3)cc2)n1 | 115.2 ± 1
16 | Cc1cc(NCC(C)C)c2n[nH]c(-c3ccccc3)c2n1 | 81.1 ± 5.3
